Only some compounds are listed: those with a hit (about 2.2% of all), similar ones and a draw of the others.
BRCA1 expr act: increases BRCA1 expression; 380,000 tested, 1.1% active; MCF7-BRCA1-FFLuc reporter, luminescence, 48 h; response scale: scaled: vehicle 0%, 10 µM genistein 100%; Potency, µM (series often up to 46.1 µM), hits mostly activators; AID 624202; note: nearly all actives have a fitted effect of over 80% in size
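Compounds are tested at multiple concentrations on MCF7 BRCA1-luciferase reporter cells seeded at 2000 per well; after 48 h, a single luminescence end-point is taken and curves fitted to the normalized data.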
IDH1 R132H inh: inhibitors of human mutant IDH1 R132H; O75874; IDH1-R132H enzyme, NADPH consumption, diaphorase/resazurin fluorescence; Potency, µM (highest dose often 76.6 µM), hits mostly inhibitors; 390,000 tested, 0.093% active; AID 602179; note: nearly all actives have a fitted effect of over 65% in size
Target sequence (O75874 whole entry R132H, stated change not applied): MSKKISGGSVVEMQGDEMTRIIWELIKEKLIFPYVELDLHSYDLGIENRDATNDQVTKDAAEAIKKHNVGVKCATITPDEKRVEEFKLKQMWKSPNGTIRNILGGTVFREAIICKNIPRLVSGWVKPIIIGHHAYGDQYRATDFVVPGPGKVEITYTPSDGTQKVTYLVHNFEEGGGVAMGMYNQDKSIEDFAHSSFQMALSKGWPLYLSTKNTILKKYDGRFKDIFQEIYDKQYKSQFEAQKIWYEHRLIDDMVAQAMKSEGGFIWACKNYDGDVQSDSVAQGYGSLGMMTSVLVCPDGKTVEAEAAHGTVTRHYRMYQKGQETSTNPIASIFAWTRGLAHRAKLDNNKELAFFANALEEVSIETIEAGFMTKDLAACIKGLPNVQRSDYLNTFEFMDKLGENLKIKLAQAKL
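IDH1-R132H (0.5 ug/mL) preincubated 30 min with compound, then NADPH (0.016 mM) and alpha-KG (2 mM) added; 80 min at RT, pH 7.5. Remaining NADPH coupled via diaphorase/resazurin to fluorescence (540/590 nm); concentration-response curves normalized to no-enzyme control.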
Giardia killer: kills Giardia lamblia; Giardia lamblia trophozoite viability; 340,000 tested, 0.15% active; activity change, % at 7.66 µM, hits read low; in the data active = activity change below about -80%; inconclusive = between about -30% and that limit;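 note: parasites exposed to compound for two days anaerobically before the ATP read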
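Luminescent ATP signal served as the viability read-out, measured 15-30 min after adding ATP detection reagent to trophozoites that had been incubated with compounds for 48 hrs at 37 deg C anaerobically at 100 cells/well.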
TrxR1 substrate: is turned over as a substrate by rat TrxR1; 390,000 tested, 0.01% active; Potency, µM (series often up to 114 µM); purified TrxR1 substrate turnover, NADPH consumption readout; O89049; note: nearly all actives have a fitted effect of over 50% in size
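Rat TrxR1, dispensed at 90 nM, was prereduced with 400 uM NADPH (final) for 5 min at ~22 deg C, then incubated with compound 15 min before 400 uM selenite. A first-read NADPH fluorescence drop versus no-compound background flagged substrates.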
rTrxR1 inhibitor: rat TrxR1 inhibition. O89049. recombinant rTrxR1, NADPH fluorescence consumption, selenite substrate. Potency, µM (doses to about 114 µM), actives largely listed as inhibitors. 390,000 tested, 1% active; note: nearly all actives have a fitted effect of over 65% in size
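Rat TrxR1 (90 nM in the dispensed reagent) was pre-reduced with 400 uM NADPH for 5 min at room temperature, then incubated with compound for 15 min. After 400 uM selenite was added, NADPH fluorescence (Ex 340/Em 450 nm) was followed for 8 min.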
IL-2 act: activates IL-2 in a cell-based reporter assay; IL-2 activation reporter assay, cell-based qHTS; stimulated with anti-CD3/CD4/CD28 beads; in transgenic mouse T cells; activation, % (series mostly up to about 46 µM); 360,000 tested, 0.065% active; AID 652025; in the data active = activation above about 50%; inconclusive = mostly about 30% to 49%
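Readout: EGFP and DsRed signals by fluorescent plate cytometry. Unstimulated transgenic mouse T cells received compound 60 min before antibody-bead stimulation, then incubated 18 h at 37 degrees C.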
Numbers stand for hits; - = inactive; ? = inconclusive; . = no result given; [ ] = another dose, or the depositor's remark. Unless noted, calls come from the whole dose curve; as a rule, active = well fitted curve in the direction sought with a large enough effect; inconclusive = small, poorly fitted or top-dose-only effect, or another doubt; inactive = no such curve, though single readings can be large; an effect the other way counts as inactive or inconclusive.

SMILES | BRCA1 expr act | IDH1 R132H inh | Giardia killer | TrxR1 substrate | rTrxR1 inhibitor | IL-2 act
O=C(CCN1CCOCC1)c1ccc2c(c1)OCCO2 | - | - | - | - | 4µM | -
Cc1cccc(NC(=O)CNc2cc(C)ccc2C)c1 | 13µM | - | - | -[0.457 µM] | - | -
COc1ccc(/C=C\c2onc(C)c2S(=O)(=O)N2CCC(C(=O)Nc3ccc(C)cc3C)CC2)cc1 | . | - | . | - | - | .
CCN(c1ncnc2c1cnn2-c1cc(Cl)ccc1C)C1CCCCC1 | . | - | . | - | - | .
CC(C)(C)OC(=O)N[C@@H](Cc1ccccc1)c1nnc(S(=O)(=O)Cc2cccc(F)c2)o1 | - | - | - | - | 0.631µM | -
COc1cc(OC)c(N(C)C(=O)C2CCCN(c3ncnc4c3nc3n4CCCCC3)C2)cc1Cl (stereo not given) | . | - | . | - | - | .
COc1ccccc1-c1nn2c(-c3cc(C)[nH]n3)nnc2s1 | - | . | - | -[0.0914 µM] | - | .
COc1cc(C(C[N+](=O)[O-])c2c(C)cc3ccccn23)ccc1O (stereo not given) | - | - | - | - | - | -
Cc1ccc(OCCSc2nc3ccccc3n2CC(=O)N2CCOCC2)c(C)c1 | - | - | . | - | - | .
COc1ccc(C(=O)Nc2cccc(-c3cn4ccsc4n3)c2)cc1OC | . | - | . | - | - | .
COc1ccc(OC)c(NC(=O)c2ccc(-c3nc(COc4ccccc4)c(C)o3)cc2)c1 | . | - | . | - | - | .
Cc1cc2cc(CN(Cc3ccco3)S(=O)(=O)c3c(C)ccc4nsnc34)c(=O)[nH]c2cc1C | - | - | - | - | ? | -
O=C(Nc1ccccc1N1CCN(C(=O)c2ccc(Cl)cc2)CC1)c1ccc([N+](=O)[O-])o1 | - | - | -89 | - | - | -
CCCn1c(CCC(=O)O)ccc1-c1cccs1 | - | - | - | - | 50.1µM | -
COc1cc(/C=C(\C#N)c2nc3ccc(C)cc3[nH]2)cc([N+](=O)[O-])c1O | 7.1µM | - | - | - | - | -
Cc1cc(C(=O)COC(=O)c2cc(Cl)ccc2N)c(C)n1Cc1ccco1 | 2.82µM | - | - | - | - | -
CCOC(=O)CNC(=O)c1cc2c(=O)n3cccc(C)c3nc2n1C | . | - | . | - | - | .
CC(=O)Nc1ccc(NC(=O)c2nc(S(=O)(=O)Cc3ccc(F)cc3)ncc2Cl)cc1 | . | - | . | - | 1.26µM | .
COc1ccc(N2CCN(C(=O)c3sc4nc5n(c(=O)c4c3C)CCC5)CC2)cc1 | . | - | . | - | - | .
CC1CCN(C(=O)/C=C/c2ccc(C(C)(C)C)cc2)CC1 | - | - | - | - | - | -
CC(C)c1ccc(N2C(=O)/C(=C/N(C)C)SC2=S)cc1 | - | 13.1µM | - | - | - | -
Cc1cc(/C=C2/C(=O)NN(c3ccccc3)C2=O)c(C)n1-c1ccc(O)cc1 | - | - | ? | - | - | -
O=c1c2ccccc2n2c(-c3ccc(Cl)cc3)nnc2n1CCc1ccccc1 | . | - | . | - | - | .
CCCn1nc2cc(C(=O)NCCc3cccs3)ccc2c1OCC | 11µM | - | - | - | - | -
Cc1c(C(=O)NCCc2ccc(Cl)cc2)cccc1-n1cnc2cccnc21 | . | - | . | - | - | .
SMILES | BRCA1 expr act | IDH1 R132H inh | Giardia killer | TrxR1 substrate | rTrxR1 inhibitor | IL-2 act
CCN(CC)C(=O)Oc1ccc2c(c1)O/C(=C\c1ccco1)C2=O | - | - | - | - | ? | -
C=C1NN(CC#N)C(=O)N1c1ccc(OCc2ccccc2)cc1 | 10µM | . | . | - | - | .
O=C(Cn1c(=O)n(Cc2nc(-c3ccccc3)no2)c(=O)c2ccccc21)Nc1cccc(C(F)(F)F)c1 | . | - | . | - | - | .
C/C(=N\NC(=O)c1c(Cl)cnn1C)c1cccc(NC(=O)c2ccc(C)cc2)c1 | 6.3µM | - | - | - | - | -
CC(=O)c1ccc(N=C2C(=O)Nc3ccccc32)cc1 | - | 26µM | - | - | - | -
CCOC(=O)C(=Cc1ccc(-n2ccnc2)cc1)C(=O)OCC | - | - | - | - | 20µM | -
O=C(Nc1nc2ccccc2s1)c1ccc([N+](=O)[O-])o1 | - | - | -100 | - | - | -
Cc1oc2c(c1C(=O)O)C(=O)c1ccccc1C2=O | ? | - | ? | - | - | -
CCOC(=O)/C(=C/c1ccc(OC(=O)c2ccncc2)cc1)C(C)=O | - | - | - | - | 6.3µM | -
O=C1C(=O)C(c2cc(O)c(O)c(O)c2)Oc2cc(O)cc(O)c21 (stereo not given) | - | . | - | - | 13µM | .
CCN(CC)c1cc(C)c2cc(NC(=O)c3ccccc3Cl)ccc2n1 | - | - | . | - | - | .
Cc1ccc(S(=O)(=O)N2CCN(c3nc(Nc4ccccc4O)nc4ccccc34)CC2)cc1 | - | . | . | - | - | .
O=C1NN(c2ccccc2)C(=O)/C1=C\c1ccccc1 | - | - | - | - | 28.2µM | -
O=C(O)c1ccccc1NS(=O)(=O)c1ccc2ccccc2c1 | 13µM | - | - | - | - | -
CN(C)c1ccc(/C=C2/CCCc3c2nc2ccccc2c3C(=O)O)cc1 | . | . | . | - | ? | .
CCc1nnc(NC(=O)c2ccc(NC(=O)C(C)C)cc2)s1 | 11µM | - | - | - | - | -
Cc1ccccc1-c1n[nH]c(=S)n1/N=C/C=C/c1ccco1 | - | - | - | - | 4µM | -
CC(C)(C)n1ncc2c(=O)n(Cc3ccccc3SC(F)(F)F)cnc21 | . | . | . | - | - | .
CCc1ccc(CN2C(=O)c3ccccc3C2C(=O)NC2CCCCCC2)cc1 (stereo not given) | . | - | . | - | - | .
Cc1ccc(S(=O)(=O)CC(=O)N(CCCN2CCOCC2)c2nc3c(F)cccc3s2)cc1 | - | - | - | - | - | -
O=[N+]([O-])c1cc(Br)c(Nc2ccccc2)c([N+](=O)[O-])c1 | - | - | - | - | 11.2µM | -
COc1cc(C)ccc1OCc1cc(C(=O)NC(C)Cn2cncn2)no1 (stereo not given) | 5.01µM | - | - | - | - | -
Cc1ccc(S(=O)(=O)c2ncccc2N)cc1 | - | - | - | -[2.29 µM] | -[2.29 µM] | -
CSc1nc(N(C)CCO)c2sc3nc(-c4ccco4)c4c(c3c2n1)CCC4 | - | - | - | - | 7.1µM | -
COc1cc(C=C(C(C)=O)C(C)=O)ccc1O | - | - | - | - | ? | -
